Measured values as given in PubChem BioAssay.
“And” between values parts separate entries of the source, which are not always exact repeats. Equal entries are not always repeated. The source made the active and inactive calls. Unless noted, how the calls were made is not given here.

Tests used:
[1] = P. berghei load reduction in hepatocytes – cell-based, HepG2, luciferase luminescence, HepG2 viability, primary screen (AID 624349; in the data active means parasite load remaining mostly below about 12%, no sharp cut-off; inactive means mostly above about 10%;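 further: 100% = mean of DMSO negative control wells on the same plate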); details: P. berghei liver stage in HepG2, luciferase luminescence, concentration not given here; parasite load remaining: stronger effect = lower value; viability: measured here: HepG2 viability without parasites
[2] = tested on: Hepatitis C virus NS3 helicase; assay: blockers of NS3h binding to ssDNA – biochemical, fluorescence polarization, LOPAC1280 library, primary screen (AID 687035; in the data active means inhibition above about 37%); details: Purified HCV NS3 helicase, Cy5-dT15 ssDNA binding fluorescence polarization; stronger effect = higher value; concentration not given here
[3] = compounds altering Cy5-DNA-NS3h complex signal – biochemical, LOPAC1280, artefact control for HCV NS3 helicase inhibitor project (AID 687037); details: Cy5-DNA-NS3h complex fluorescence interference counterscreen
[4] = tested on: Aerobactin synthetase IucA (Klebsiella pneumoniae); assay: inhibition of K. pneumoniae IucA enzyme – biochemical, Tocris library, absorbance (AID 1345561); details: purified IucA enzyme assay, absorbance (OD) read-out; stronger effect = lower value;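 tested at 8 µM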;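 further: 100% = enzyme without compound and 0% = no enzyme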
[5] = MELAS cybrid and Rieske KO viability enhancers – cell-based, MELAS cybrids, Rieske KO mouse fibroblasts, CellTiter-Glo, primary screen (AID 1508586;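 active means mean z-score across replicates of 1.96 or higher in either the MELAS or the Rieske mutant cell line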;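 further: z relative to plate mean and SD of compound and empty wells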); details: low glucose
[6] = galactose survival enhancers in mitochondrial complex I cybrids – cell-based, galactose medium, ATP luminescence, primary screen (AID 1645843;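 active means z-score of at least 1.8 in each of two replicates, scored against plate mean and spread of sample wells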;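 further: positive z means more ATP and so rescue of galactose-driven cybrid death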); details: complex I mutant cybrid cells, 72 h, stronger effect = higher value
[7] = viability loss with induced miR-34 in A549 – imaging, A549 dox-inducible miR-34, nuclei and caspase counts, primary screen (AID 1347080;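 active means compounds whose cell count with miR-34 switched on is under 0.7 times the count with it off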); details: A549 miR-34 inducible, Hoechst nuclei count, 48 h
[8] = compounds altering circadian rhythm period length – cell-based, LOPAC library, luminescence reporter (AID 2774); details: circadian reporter cells, at 7 µM, actives lie on both sides;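 further: values are relative to mean of DMSO wells on each plate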
[9] = compounds altering viability of human ES cells (AID 493140); details: human embryonic stem cell survival screen; stronger effect = higher value;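 further: cells exposed to compounds for four days before counting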
[10] = blockers of cellular phospholipid synthesis – cell-based, LOPAC library, screen 4, primary screen (AID 1347384); details: animal cells, phospholipid biosynthesis inhibition screen; at 10 µM
[11] = MELAS cybrid survival, CellTiter-Glo 48 h, stronger effect = higher value
[12] = Rieske KO mouse fibroblast survival, CellTiter-Glo 72 h
[13] = stronger effect = lower value, cell number ratio, induced over uninduced
[14] = measured here: relative caspase fold change +Dox/-Dox
[15] = measured here: total cells with miR-34 induction, stronger effect = lower value
[16] = measured here: total cells without miR-34 induction

## Nc1ncnc2n[nH]c(Nc3ccc(F)cc3)c12
[1]
  parasite load remaining: 34.8% (inactive)
  viability: 85.8%
[2]
  inhibition: -5% (inactive)
[3]
  fluorescence ratio (interference): 1 (inactive)
[4]
  remaining activity: 105% (inactive)
[5]; [11]
  z-score: -0.494 (inactive)
[5]; [12]
  z-score: 0.733
[6]
  z-score: 0.375 (inactive) and 0.16 (inactive)

## O=S(=O)(c1ccccc1)N(CC(F)(F)F)c1ccc(C(O)(C(F)(F)F)C(F)(F)F)cc1
[4]
  remaining activity: 101% (inactive)
[7]; [13]
  fold change: 0.946 (inactive) and 1.36 (inactive) and 0.863 (inactive)
[7]; [14]
  fold change: 0.813 and 0.647 and 1.59
[7]; [15]
  cell count: 5490 and 6260 and 4300
[7]; [16]
  cell count: 5810 and 4590 and 4980
[5]; [11]
  z-score: -0.346 (inactive)
[5]; [12]
  z-score: -0.159
[6]
  z-score: -0.605 (inactive)

## CN/C(=C/[N+](=O)[O-])NCCSCc1ccc(CN(C)C)o1
[1]
  parasite load remaining: 43.4% (inactive) and 51.6% (inactive)
  viability: 47.5% and 107%
[4]
  remaining activity: 114% (inactive)
[7]; [13]
  fold change: 0.9 (inactive) and 0.849 (inactive) and 0.891 (inactive)
[7]; [14]
  fold change: 0.927 and 0.503 and 1.27
[7]; [15]
  cell count: 8480 and 7980 and 9140
[7]; [16]
  cell count: 9410 and 10300
[5]; [11]
  z-score: -0.0746 (inactive) and -0.291 (inactive)
[5]; [12]
  z-score: -0.171 and 0.538
[6]
  z-score: -0.09 (inactive) and 0.3 (inactive)

## O=C(NCCNCC(O)COc1ccc(O)cc1)N1CCOCC1 (stereo unspecified)
[8]
  period change: -0.145 h (inactive)
[9]
  survival: 3.92 (inactive)
[1]
  parasite load remaining: 67.2% (inactive) and 53.1% (inactive)
  viability: 92.7% and 101%
[4]
  remaining activity: 86.3% (inactive)
[7]; [13]
  fold change: 0.933 (inactive) and 0.982 (inactive) and 0.986 (inactive)
[7]; [14]
  fold change: 1.12 and 0.678 and 0.984
[7]; [15]
  cell count: 9570 and 9500 and 10300
[7]; [16]
  cell count: 10300 and 9670 and 10400
[5]; [11]
  z-score: 0.558 (inactive) and 0.821 (inactive)
[5]; [12]
  z-score: -0.323 and 0.721
[6]
  z-score: 1.45 (inactive) and 0.315 (inactive)

## CN(C)CCCSC(=N)N
[9]
  survival: 12 (inactive)
[1]
  parasite load remaining: 63.2% (inactive)
  viability: 78.8%
[4]
  remaining activity: 105% (inactive)
[7]; [13]
  fold change: 0.94 (inactive) and 0.947 (inactive)
[7]; [14]
  fold change: 0.889 and 0.696
[7]; [15]
  cell count: 8690 and 7530
[7]; [16]
  cell count: 9240 and 7950
[5]; [11]
  z-score: 0.388 (inactive)
[5]; [12]
  z-score: -0.104
[6]
  z-score: -0.34 (inactive)

## Clc1ccc2c(c1)N=C(N1CCNCC1)c1ccccc1N2
[2]
  inhibition: -2% (inactive)
[3]
  fluorescence ratio (interference): 1 (inactive)
[4]
  remaining activity: 102% (inactive)
[7]; [13]
  fold change: 1.02 (inactive) and 0.994 (inactive)
[7]; [14]
  fold change: 1.15 and 0.797
[7]; [15]
  cell count: 7100 and 7380
[7]; [16]
  cell count: 6990 and 7420
[10]
  outcome: inactive
[6]
  z-score: -0.785 (inactive) and -0.84 (inactive)

## C/C(=C\c1ccc(C(=O)O)cc1)c1ccc2c(c1)C(C)(C)CCC2(C)C
[8]
  period change: 0.4 h (inactive)
[9]
  survival: 85.2 (inactive)
[2]
  inhibition: 0% (inactive)
[7]; [15]
  cell count: 6410 and 5680 and 8680
[7]; [16]
  cell count: 6200 and 5870 and 8620
[10]
  outcome: inactive
[6]
  z-score: 1.45 (inactive) and 1.6 (inactive)

## Nc1ccc(-c2nc3ccc(-c4nc5ccc(N)cc5[nH]4)cc3[nH]2)cc1
[2]
  inhibition: -5% (inactive)
[3]
  fluorescence ratio (interference): 0.6 (active)
[4]
  remaining activity: 107% (inactive)
[7]; [13]
  fold change: 1.02 (inactive) and 0.968 (inactive)
[7]; [14]
  fold change: 0.586 and 0.928
[7]; [15]
  cell count: 11200 and 10100
[7]; [16]
  cell count: 10900 and 10500
[10]
  outcome: inactive
[6]
  z-score: 4.82 (active) and 5.54 (active)

## Oc1cc2c(c(Cl)c1O)CCNCC2c1ccccc1 (stereo unspecified)
[8]
  period change: 0.11 h (inactive)
[3]
  fluorescence ratio (interference): 0.6 (active)
[4]
  remaining activity: 120% (inactive)
[7]; [13]
  fold change: 1.3 (inactive) and 0.885 (inactive)
[7]; [14]
  fold change: 0.646 and 0.88
[7]; [15]
  cell count: 5030 and 5850
[7]; [16]
  cell count: 3880 and 6610
[10]
  outcome: inactive
[6]
  z-score: 0.1 (inactive) and -0.405 (inactive)

## Nc1nc2c(cnn2CCc2ccccc2)c2nc(-c3ccco3)nn12
[2]
  inhibition: 0% (inactive)
[3]
  fluorescence ratio (interference): 1 (inactive)
[4]
  remaining activity: 107% (inactive)
[7]; [13]
  fold change: 0.995 (inactive) and 1.05 (inactive)
[7]; [14]
  fold change: 1.09 and 1.04
[7]; [15]
  cell count: 10300 and 7560
[7]; [16]
  cell count: 10400 and 7200
[10]
  outcome: inactive
[6]
  z-score: 0.15 (inactive) and -0.35 (inactive)

## O=C(O)CCC/C=C\C[C@@H]1[C@@H](/C=C/[C@@H](O)COc2cccc(Cl)c2)[C@H](O)C[C@@H]1O
[9]
  survival: 113 (inactive)
[4]
  remaining activity: 110% (inactive)
[7]; [13]
  fold change: 0.943 (inactive) and 0.93 (inactive) and 0.921 (inactive)
[7]; [14]
  fold change: 1.66 and 1.25 and 1.86
[7]; [15]
  cell count: 5470 and 5960 and 8580
[7]; [16]
  cell count: 5810 and 6400 and 9320
[6]
  z-score: -0.155 (inactive)

## COC1(C2=NCCN2)COc2ccccc2O1 (stereo unspecified)
[8]
  period change: 0.04 h (inactive)
[2]
  inhibition: -3% (inactive)
[3]
  fluorescence ratio (interference): 0.9 (inactive)
[4]
  remaining activity: 126% (inactive)
[7]; [13]
  fold change: 0.986 (inactive) and 0.983 (inactive)
[7]; [14]
  fold change: 1.8 and 0.411
[7]; [15]
  cell count: 10100
[7]; [16]
  cell count: 10300 and 10200
[10]
  outcome: inactive
[6]
  z-score: -0.135 (inactive) and -0.24 (inactive)

## CCCCCCCCc1ccc(-c2ccc(C(=O)O)cc2)cc1
[2]
  inhibition: 0% (inactive)
[3]
  fluorescence ratio (interference): 1 (inactive)
[4]
  remaining activity: 95.4% (inactive)
[7]; [13]
  fold change: 0.939 (inactive) and 0.915 (inactive)
[7]; [14]
  fold change: 0.89 and 1.73
[7]; [15]
  cell count: 8400 and 8360
[7]; [16]
  cell count: 8950 and 9140
[10]
  outcome: inactive
[6]
  z-score: 0.205 (inactive) and -0.145 (inactive)

## CCCCCCC(=O)OC1CC(C)(C)NC(C)(C)C1
[2]
  inhibition: -4% (inactive)
[3]
  fluorescence ratio (interference): 0.9 (inactive)
[4]
  remaining activity: 97.8% (inactive)
[7]; [13]
  fold change: 0.999 (inactive) and 0.934 (inactive)
[7]; [14]
  fold change: 0.562 and 1.2
[7]; [15]
  cell count: 9880 and 8660
[7]; [16]
  cell count: 9890 and 9270
[10]
  outcome: inactive
[6]
  z-score: 0.56 (inactive) and 0.015 (inactive)

## Cc1ccc([N+](=O)[O-])cc1S(=O)(=O)N(C)C
[2]
  inhibition: 0% (inactive)
[3]
  fluorescence ratio (interference): 1 (inactive)
[4]
  remaining activity: 93.4% (inactive)
[7]; [13]
  fold change: 0.957 (inactive) and 0.856 (inactive)
[7]; [14]
  fold change: 1.62 and 1.47
[7]; [15]
  cell count: 9070 and 7620
[7]; [16]
  cell count: 9480 and 8900
[10]
  outcome: inactive
[6]
  z-score: 0.32 (inactive) and -0.31 (inactive)
